For 21 compounds, inhibition results are on record in PubChem BioAssay AID488856 (Sanford-Burnham Center for Chemical Genomics, 2010).

In all, about 1,400 compounds went through this assay and about 50 (4%) were called active.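 The calls were made as follows: active = mean inhibition across replicates above about 26% (limit read from the data); inactive = the rest.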 Only a sample is shown.

Caspase-3 (Homo sapiens), sequence (P42574 whole entry, looked up): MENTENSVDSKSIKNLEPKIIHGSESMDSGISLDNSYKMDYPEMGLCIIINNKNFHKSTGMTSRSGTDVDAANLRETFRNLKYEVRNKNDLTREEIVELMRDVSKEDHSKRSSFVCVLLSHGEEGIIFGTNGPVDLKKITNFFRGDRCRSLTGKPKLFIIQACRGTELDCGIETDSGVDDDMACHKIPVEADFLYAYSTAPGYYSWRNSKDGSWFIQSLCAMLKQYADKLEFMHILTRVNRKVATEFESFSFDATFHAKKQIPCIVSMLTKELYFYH

This assay concerns the target Caspase-3 (Homo sapiens) (UniProt P42574). Briefly: CASP3 inhibitor validation, counterassay for project on UBE2N polyubiquitination blockers, biochemical, one dose (AID 488856).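 Also: plate controls were DMSO with caspase-3 for no effect and DMSO wells lacking enzyme for full effect.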 The note with it: Recombinant caspase-3, Caspase-Glo 3/7 luminescence, 60 min; at 20 µM; active compounds read high.
Usually inhibition stands for the drop in the measured response relative to a control, in per cent. For the compound `COc1ccc(-n2nnnc2-c2nc3ccccc3s2)cc1`, the inhibition was 85.5% (active).

As for `CN(C(=O)CN(CCO)CC(=O)N(C)C(C)(C)Cc1ccccc1)C(C)(C)Cc1ccccc1`, the inhibition is -0.1% (inactive).

For the compound `Cc1cccc(OCC(O)CN2CCN(CCN3C(=O)c4cccc5cccc(c45)C3=O)CC2)c1C` (stereo unspecified), the inhibition was 2.6% (inactive).

For the compound `C#CCOCCOCCOCCNc1nc(N2CCN(C(=O)C([C@@H](C)CC)n3cc(C(N)COC(=O)C(F)(F)F)nn3)CC2)nc(N2CCN(C(=O)[C@H](CCCCN)n3cc(C(N)CC(C)C)nn3)CC2)n1` (stereo partly specified), the inhibition was -1% (inactive).

On to `CCOC(=O)[C@@H]1[C@H]2COc3cc(OC)ccc3[C@H]2N2C(=O)N(c3ccc(F)cc3)C(=O)[C@]12C`, for which the inhibition was 3.4% (inactive).

Turning to `Cc1ccc(N(C(=O)c2snc(C(N)=O)c2N)C(C(=O)NCC2CCCO2)c2c[nH]c3ccccc23)cc1` (stereo unspecified), the inhibition is 0.8% (inactive).

With `O=C(CCCCCn1c(=O)[nH]c2ccccc2c1=O)NCCc1c[nH]c2ccccc12`, the inhibition was -2% (inactive).

`O=C(CCCCCN1C(=O)c2cccc3cccc(c23)C1=O)NCc1ccco1`: the inhibition was -1.7% (inactive).

For the compound `C#CCOCCOCCOCCNc1nc(N2CCN(C(=O)C([C@@H](C)O)n3cc([C@@H](N)CCCCN)nn3)CC2)nc(N2CCN(C(=O)[C@H](CCCCN)n3cc(CN)nn3)CC2)n1` (stereo partly specified), the inhibition is 1.6% (inactive).

On to `CCOC(=O)C1=C(c2ccccc2)O/C(=C(/C(=O)OC)C(F)(F)F)S1`, for which the inhibition was 1.4% (inactive).

For the compound `COc1cccc(N(C(=O)c2snc(C(N)=O)c2N)C(C(=O)NCC2CCCO2)c2c[nH]c3ccccc23)c1` (stereo unspecified), the inhibition is -8.9% (inactive).

Consider `Cc1ccc(-c2noc(CCC(=O)Nc3ccccc3N3CCN(C)CC3)n2)cc1`, for which the inhibition was -3.5% (inactive).

As for `COc1ccccc1NC(=O)CSc1nnc(-c2ccoc2C)n1CCc1ccccc1`, the inhibition is -0.3% (inactive).

Turning to `COc1ccc(N(C(=O)c2snc(C(N)=O)c2N)C(C(=O)NC2CCCC2)c2ccco2)cc1OC` (stereo unspecified), the inhibition was -0.3% (inactive).

In the case of `CC(=O)Nc1ccc(NC(=O)c2sc3nc4c(c(-c5ccc(C)cc5)c3c2N)CCC4)cc1`, the inhibition was 4.6% (inactive).

Consider `Cc1cccc(-n2cnc(C(=O)NNC(=S)Nc3ccccc3)c2)n1`, for which the inhibition is 0% (inactive).

As to `C#CCOCCOCCOCCNc1nc(N2CCN(C(=O)[C@H](CCCCN)n3cc([C@@H](N)C(C)CC)nn3)CC2)nc(N2CCN(C(=O)[C@H](Cc3ccc(O)cc3)n3cc([C@@H](N)C(C)CC)nn3)CC2)n1` (stereo partly specified), the inhibition was -3.4% (inactive).

Regarding `c1ccc(C[C@H]2CNCCN2CCC23CC4CC(CC(C4)C2)C3)cc1`, the inhibition was -0.9% (inactive).

With `CN(C)CC(O)COc1ccc(C(C)(C)c2ccc(OCC(O)CN(C)C)cc2)cc1` (stereo unspecified), the inhibition is 3.6% (inactive).

As for `COc1ccc2sc(-c3ccccc3OC)c(-c3ccc(OCCN4CCCC4)cc3)c2c1`, the inhibition is -2.6% (inactive).

On to `CC(C)n1cnc2c(Nc3cccc(Cl)c3)nc(N(CCO)CCCO)nc21`, for which the inhibition was -1.5% (inactive).
